Experimental data from the supplement of paper PMC10849652.
About 8,800 targets were measured; listed, in parts, are those with a hit and a random draw of the rest. About 0.5% of all pairs of compound and target were hits. A number with no mark means an inactive call.

Each target was assayed with C1=CC=C(C=C1)[C@H](COC2=CC3=C(C=C2)NC(=O)N3)NC(=O)C4=CC=CN(C4=O)CC5=CC(=C(C=C5)F)F (assay: log2 fold change, soluble protein after heating vs DMSO (PISA); higher = thermal stabilisation; K562 lysate, 10 uM; active = over 0.2 and 3.5 SD of the protein, either way, in both replicates (recomputed)).
How it was run: (§1)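 K562 pellets were dounce-homogenised in PBS pH 7.4 with 1 mM MgCl2, and the crude extract at 1 mg/mL protein was treated with 10 μM compound for 30 min. Aliquots were heated for 3 min across 48°C-58°C, pooled, and brought to 0.5% NP-40 at 4°C; soluble protein was the supernatant after 21,000xg for 90 min. Soluble protein was quantified by TMTpro 16plex LC-MS/MS with channel sums equalised, and reported as log2 fold change in thermal stability against DMSO controls, with values from duplicates.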

Sequence of UniProt Q9NXV6 (Q9NXV6 whole entry, looked up): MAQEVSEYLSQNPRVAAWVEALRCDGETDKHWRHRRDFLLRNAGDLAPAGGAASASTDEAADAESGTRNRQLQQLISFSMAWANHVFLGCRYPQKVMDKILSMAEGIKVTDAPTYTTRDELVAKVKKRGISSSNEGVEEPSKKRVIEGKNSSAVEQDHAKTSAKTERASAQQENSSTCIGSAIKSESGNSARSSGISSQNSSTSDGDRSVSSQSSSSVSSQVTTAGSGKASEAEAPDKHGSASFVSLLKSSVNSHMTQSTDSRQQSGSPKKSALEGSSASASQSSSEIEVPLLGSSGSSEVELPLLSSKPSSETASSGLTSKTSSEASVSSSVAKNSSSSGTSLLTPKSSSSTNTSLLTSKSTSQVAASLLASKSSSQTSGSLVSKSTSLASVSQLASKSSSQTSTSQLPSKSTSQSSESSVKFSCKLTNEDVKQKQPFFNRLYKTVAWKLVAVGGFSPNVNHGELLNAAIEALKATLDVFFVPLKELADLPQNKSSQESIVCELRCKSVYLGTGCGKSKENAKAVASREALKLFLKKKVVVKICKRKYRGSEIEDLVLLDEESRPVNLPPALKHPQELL
Sequence of UniProt Q8N163 (Q8N163 whole entry, looked up): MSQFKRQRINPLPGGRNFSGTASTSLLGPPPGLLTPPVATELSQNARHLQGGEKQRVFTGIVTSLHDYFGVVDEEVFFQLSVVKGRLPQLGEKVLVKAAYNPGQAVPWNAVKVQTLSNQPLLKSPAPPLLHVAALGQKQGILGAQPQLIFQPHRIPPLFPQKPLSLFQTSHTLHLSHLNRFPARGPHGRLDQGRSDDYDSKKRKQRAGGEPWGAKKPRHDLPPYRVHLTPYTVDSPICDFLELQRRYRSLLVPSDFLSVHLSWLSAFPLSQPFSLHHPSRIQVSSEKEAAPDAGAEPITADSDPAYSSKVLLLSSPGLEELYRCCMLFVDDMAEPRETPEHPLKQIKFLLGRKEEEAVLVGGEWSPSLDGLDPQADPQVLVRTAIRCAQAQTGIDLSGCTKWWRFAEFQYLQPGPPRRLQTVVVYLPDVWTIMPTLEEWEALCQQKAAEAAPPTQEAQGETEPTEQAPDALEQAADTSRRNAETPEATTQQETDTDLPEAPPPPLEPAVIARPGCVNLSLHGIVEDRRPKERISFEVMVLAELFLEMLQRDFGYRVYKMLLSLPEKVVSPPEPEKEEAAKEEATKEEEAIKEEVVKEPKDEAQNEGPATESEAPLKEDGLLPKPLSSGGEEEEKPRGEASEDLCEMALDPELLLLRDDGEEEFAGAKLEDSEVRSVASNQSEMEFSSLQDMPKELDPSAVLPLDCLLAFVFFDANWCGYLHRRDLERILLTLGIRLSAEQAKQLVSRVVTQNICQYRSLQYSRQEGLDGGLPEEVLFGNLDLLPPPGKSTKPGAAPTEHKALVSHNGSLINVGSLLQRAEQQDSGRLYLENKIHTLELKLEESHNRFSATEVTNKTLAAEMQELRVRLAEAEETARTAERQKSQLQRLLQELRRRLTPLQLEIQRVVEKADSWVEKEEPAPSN
Sequence of UniProt Q14012 (Q14012 whole entry, looked up): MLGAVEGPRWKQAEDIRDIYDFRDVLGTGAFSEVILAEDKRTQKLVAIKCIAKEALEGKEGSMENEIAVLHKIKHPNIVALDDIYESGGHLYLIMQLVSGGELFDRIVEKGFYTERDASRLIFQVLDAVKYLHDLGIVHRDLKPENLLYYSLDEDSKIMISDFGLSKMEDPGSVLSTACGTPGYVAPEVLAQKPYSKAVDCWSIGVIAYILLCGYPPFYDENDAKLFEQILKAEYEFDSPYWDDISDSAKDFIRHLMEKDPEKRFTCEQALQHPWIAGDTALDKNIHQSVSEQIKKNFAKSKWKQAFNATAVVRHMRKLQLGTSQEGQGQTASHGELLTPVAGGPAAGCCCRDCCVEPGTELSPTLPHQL
Sequence of UniProt O15155 (O15155 whole entry, looked up): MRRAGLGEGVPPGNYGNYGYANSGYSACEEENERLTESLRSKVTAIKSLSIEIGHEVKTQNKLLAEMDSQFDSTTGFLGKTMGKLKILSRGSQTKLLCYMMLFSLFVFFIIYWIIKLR
Sequence of UniProt O60508 (O60508 whole entry, looked up): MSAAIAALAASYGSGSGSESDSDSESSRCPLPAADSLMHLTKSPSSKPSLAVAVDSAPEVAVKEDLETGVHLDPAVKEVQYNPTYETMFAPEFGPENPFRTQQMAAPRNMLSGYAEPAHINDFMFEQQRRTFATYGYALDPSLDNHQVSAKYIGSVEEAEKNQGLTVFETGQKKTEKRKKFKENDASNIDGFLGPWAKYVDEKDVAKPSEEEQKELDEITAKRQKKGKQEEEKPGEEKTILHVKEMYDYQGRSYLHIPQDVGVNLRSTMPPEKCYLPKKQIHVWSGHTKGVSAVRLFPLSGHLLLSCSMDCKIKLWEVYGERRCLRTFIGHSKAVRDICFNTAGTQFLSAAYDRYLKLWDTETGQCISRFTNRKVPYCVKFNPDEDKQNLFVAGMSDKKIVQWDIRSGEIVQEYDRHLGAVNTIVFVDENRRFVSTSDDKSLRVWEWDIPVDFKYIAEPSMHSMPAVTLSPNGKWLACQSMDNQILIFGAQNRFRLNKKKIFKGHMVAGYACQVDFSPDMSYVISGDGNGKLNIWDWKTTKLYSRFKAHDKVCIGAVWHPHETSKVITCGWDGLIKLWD
Sequence of UniProt Q9Y4P1 (Q9Y4P1 whole entry, looked up): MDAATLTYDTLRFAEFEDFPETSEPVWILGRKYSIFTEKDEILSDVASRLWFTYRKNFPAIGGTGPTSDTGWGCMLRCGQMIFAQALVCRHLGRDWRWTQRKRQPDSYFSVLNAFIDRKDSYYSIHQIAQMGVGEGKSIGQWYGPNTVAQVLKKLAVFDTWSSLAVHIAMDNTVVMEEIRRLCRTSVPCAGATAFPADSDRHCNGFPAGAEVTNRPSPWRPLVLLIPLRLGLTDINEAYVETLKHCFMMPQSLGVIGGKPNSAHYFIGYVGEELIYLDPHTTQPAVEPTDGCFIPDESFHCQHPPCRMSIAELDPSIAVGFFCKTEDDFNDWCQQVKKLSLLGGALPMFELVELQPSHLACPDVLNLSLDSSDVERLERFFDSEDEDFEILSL
Sequence of UniProt P24863 (P24863 whole entry, looked up): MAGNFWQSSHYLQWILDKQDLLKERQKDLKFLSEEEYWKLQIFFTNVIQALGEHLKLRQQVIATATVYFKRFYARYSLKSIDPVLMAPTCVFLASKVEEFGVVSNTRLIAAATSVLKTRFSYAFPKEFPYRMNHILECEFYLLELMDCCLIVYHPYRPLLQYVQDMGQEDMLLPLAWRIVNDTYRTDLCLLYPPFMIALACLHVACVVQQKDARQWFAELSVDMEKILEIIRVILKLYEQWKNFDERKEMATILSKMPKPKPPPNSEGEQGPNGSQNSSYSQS
Sequence of UniProt O14965 (O14965 whole entry, looked up): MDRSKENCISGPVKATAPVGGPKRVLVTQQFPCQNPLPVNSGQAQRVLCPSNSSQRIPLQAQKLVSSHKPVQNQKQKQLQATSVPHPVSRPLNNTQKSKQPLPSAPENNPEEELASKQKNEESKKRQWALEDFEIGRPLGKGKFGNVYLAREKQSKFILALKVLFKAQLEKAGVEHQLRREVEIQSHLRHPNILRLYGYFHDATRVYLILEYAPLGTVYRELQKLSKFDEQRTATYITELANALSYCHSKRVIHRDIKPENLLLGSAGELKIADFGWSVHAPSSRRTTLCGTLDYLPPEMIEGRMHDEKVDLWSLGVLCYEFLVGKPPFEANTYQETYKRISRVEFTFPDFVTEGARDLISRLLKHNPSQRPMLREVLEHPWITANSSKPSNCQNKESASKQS
Sequence of UniProt Q8N960 (Q8N960 whole entry, looked up): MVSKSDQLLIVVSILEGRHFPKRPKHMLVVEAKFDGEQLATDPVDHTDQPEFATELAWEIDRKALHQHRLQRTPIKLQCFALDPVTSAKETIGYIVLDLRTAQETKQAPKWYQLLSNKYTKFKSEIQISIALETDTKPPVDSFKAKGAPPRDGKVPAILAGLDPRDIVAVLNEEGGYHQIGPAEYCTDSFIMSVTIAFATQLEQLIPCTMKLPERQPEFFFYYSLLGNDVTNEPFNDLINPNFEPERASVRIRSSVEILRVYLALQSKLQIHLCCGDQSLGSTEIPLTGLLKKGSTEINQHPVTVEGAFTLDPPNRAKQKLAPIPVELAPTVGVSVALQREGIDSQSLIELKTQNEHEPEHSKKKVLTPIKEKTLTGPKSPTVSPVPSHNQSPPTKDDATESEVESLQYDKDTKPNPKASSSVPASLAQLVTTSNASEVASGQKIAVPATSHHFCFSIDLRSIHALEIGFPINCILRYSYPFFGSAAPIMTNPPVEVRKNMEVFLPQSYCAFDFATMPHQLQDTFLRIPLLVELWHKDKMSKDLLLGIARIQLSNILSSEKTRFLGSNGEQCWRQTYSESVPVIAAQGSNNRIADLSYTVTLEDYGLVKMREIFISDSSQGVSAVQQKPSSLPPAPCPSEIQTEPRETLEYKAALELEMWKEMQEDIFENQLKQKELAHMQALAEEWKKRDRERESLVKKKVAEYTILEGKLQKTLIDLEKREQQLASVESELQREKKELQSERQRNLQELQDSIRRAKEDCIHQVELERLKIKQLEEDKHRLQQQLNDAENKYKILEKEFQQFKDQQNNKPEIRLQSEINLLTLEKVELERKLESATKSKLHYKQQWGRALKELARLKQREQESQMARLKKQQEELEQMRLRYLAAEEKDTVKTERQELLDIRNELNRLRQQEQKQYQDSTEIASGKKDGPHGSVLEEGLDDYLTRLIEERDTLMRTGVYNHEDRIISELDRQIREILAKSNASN
Sequence of UniProt Q8N7R7 (Q8N7R7 whole entry, looked up): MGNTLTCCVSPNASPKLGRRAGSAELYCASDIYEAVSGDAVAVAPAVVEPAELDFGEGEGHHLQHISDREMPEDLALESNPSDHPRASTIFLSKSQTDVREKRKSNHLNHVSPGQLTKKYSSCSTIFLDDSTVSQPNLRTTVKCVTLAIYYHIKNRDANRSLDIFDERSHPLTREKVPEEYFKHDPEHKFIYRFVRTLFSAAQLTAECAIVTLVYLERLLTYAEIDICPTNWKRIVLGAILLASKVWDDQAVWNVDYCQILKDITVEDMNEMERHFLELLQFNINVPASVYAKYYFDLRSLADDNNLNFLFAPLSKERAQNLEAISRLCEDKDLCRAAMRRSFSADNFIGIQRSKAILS

Row | Target | log2 fold change
1 | CAMK1 (UniProt Q14012) | 0.096
2 | CCNC (UniProt P24863) | 0.045
3 | BMS1 (UniProt Q14692) | 0.047
4 | BET1 (UniProt O15155) | -0.053
5 | CHCHD4 isoform 2 (UniProt Q8N4Q1) | 0.04
6 | AURKA (UniProt O14965) | -0.053
7 | CDK1 (UniProt P06493) | 0.037
8 | CCNYL1 (UniProt Q8N7R7) | -0.007
9 | BRD4 (UniProt O60885) | 0.022
10 | ATG4B (UniProt Q9Y4P1) | 0.004
11 | CCAR2 (UniProt Q8N163) | 0.001
12 | CEP120 (UniProt Q8N960) | -0.074
13 | CDKN2AIP (UniProt Q9NXV6) | 0.01
14 | CDC40 (UniProt O60508) | 0.036
15 | AURKAIP1 (UniProt Q9NWT8) | 0.05
16 | CARHSP1 (UniProt Q9Y2V2) | -0.031

Each target was assayed with CC1=C(SC2=C1C(=N[C@H](C3=NN=C(N32)C)CC(=O)N)C4=CC=C(C=C4)Cl)C in the same assay as above.
How it was run: as §1

Row | Target | log2 fold change
17 | ATP6V0A2 (UniProt Q9Y487) | -0.017
18 | CASP9 (UniProt P55211) | -0.024
19 | CCDC25 (UniProt Q86WR0) | 0.035
20 | ATP5PF isoform 2 (UniProt P18859) | -0.086
21 | ATG4A (UniProt Q8WYN0) | 0.022
22 | CARD9 (UniProt Q9H257) | 0.065
23 | CAMKK2 (UniProt Q96RR4) | -0.047
24 | CDC25C (UniProt P30307) | -0.011
25 | CHCHD2 (UniProt Q9Y6H1) | -0.043
26 | CASP3 (UniProt P42574) | -0.011
27 | CDK5 (UniProt Q00535) | -0.03
28 | CARS isoform 3 (UniProt P49589) | 0.014
29 | C18orf25 isoform 2 (UniProt Q96B23) | 0.224
30 | BRD3 (UniProt Q15059) | 0.631 (active)
31 | CDK11B (UniProt P21127) | 0.029
32 | CAPN15 (UniProt O75808) | 0.063
33 | CASP6 (UniProt P55212) | 0.011
34 | CDK2 (UniProt P24941) | 0.004
35 | CHAF1A (UniProt Q13111) | 0.136
36 | BOLA2 (UniProt Q9H3K6) | 0.01

Row | Target | log2 fold change
37 | ATG7 (UniProt O95352) | 0.003
38 | BORCS5 (UniProt Q969J3) | 0
39 | C19orf54 (UniProt Q5BKX5) | 0.102
40 | CAMK1 (UniProt Q14012) | 0.014
41 | CCNC (UniProt P24863) | -0.09
42 | BMS1 (UniProt Q14692) | -0.036
43 | BET1 (UniProt O15155) | 0.013
44 | CHCHD4 isoform 2 (UniProt Q8N4Q1) | -0.076
45 | AURKA (UniProt O14965) | -0.001
46 | CDK1 (UniProt P06493) | -0.009
47 | CCNYL1 (UniProt Q8N7R7) | -0.089
48 | BRD4 (UniProt O60885) | 0.868 (active)
49 | ATG4B (UniProt Q9Y4P1) | 0.034
50 | CCAR2 (UniProt Q8N163) | 0.005
51 | CEP120 (UniProt Q8N960) | 0.097
52 | CDKN2AIP (UniProt Q9NXV6) | 0.024
53 | CDC40 (UniProt O60508) | 0.003
54 | AURKAIP1 (UniProt Q9NWT8) | 0.032
55 | CARHSP1 (UniProt Q9Y2V2) | 0.027
